# Laboratory results as given in PubChem BioAssay AID430 (Sanford-Burnham Center for Chemical Genomics, 2006).
# Screen size: about 63,000 compounds; about 1,100 (1.7%) were called active. The sample as a whole holds a higher share of actives than the screen did. Results with a measured potency or affinity are listed apart. Values without a mark were called inactive. Rule as the data show it: active = cytotoxicity above about 50%; inactive = the rest.
# Assay: HPDE-C7 pancreatic duct cell viability loss – fluorescence, HTS (AID 430);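 also: cells exposed to compound for 48 hours before viability readout; 0% = vehicle and 100% = reference cytotoxic drug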
# Settings: HPDE-C7 pancreatic duct cells viability, at 10 µM, stronger effect = higher value
row,Structure (SMILES),cytotoxicity
1,Cc1ccc(C)c(CN2C(=O)C3(OCCCO3)c3ccccc32)c1,-1.3%
2,Cc1c(NC(=O)OCCSc2nc(N(C)C)nc(N(C)C)n2)sc(=S)n1C,59.5% (active)
3,COc1cccc(Oc2nnnn2-c2ccccc2)c1,-23%
4,Cc1nc(Nc2nc(-c3ccccc3)cc(=O)[nH]2)nc2ccccc12,52.3% (active)
5,Cc1ccc(S(=O)(=O)CCC(=O)OCC(=O)Nc2cc(C)on2)cc1,-14.2%
6,Cc1ccccc1-c1cc(-c2ccccc2O)n[nH]1,25.4%
7,COC(=O)c1cc(OC)c(OC)cc1-n1cnc2cc(OC)c(OC)cc2c1=O,-9.2%
8,O=C(NC1=NCCS1)Nc1ccccc1,1.2%
9,COCCOC(=O)c1[nH]c2c(c1C)C(=O)C(C(=O)OC)C(C)C2 (stereo unspecified),-7.3%
10,COc1ccc(C(=O)CSC2=C(C#N)C3(CCCCC3)C(C#N)=C(N)N2)cc1,22.5%
11,Cc1nc(-c2ccccc2)cc(=O)[nH]1,4%
12,COc1ccc(C2C(C#N)=C(N)Oc3cc(O)ccc32)cc1OC (stereo unspecified),-6.7%
13,C=CCn1c(N)c(C(=O)NCc2ccco2)sc1=S,2.4%
14,O=c1c2ccccc2nc(SCc2cc(F)cc3c2OCOC3)n1Cc1ccco1,-2.2%
15,Cc1ccc(C)c(N2CCN(C(c3ccncc3)c3nnnn3Cc3ccccc3)CC2)c1 (stereo unspecified),27.4%
16,CCCC(=O)Nc1ccc(Cl)c(NC(=O)c2ccco2)c1,-1.6%
17,COc1ccc2sc(C)nc2c1NC(C)=O,-5.3%
18,CCOC(=O)C1CCCN(Cc2ccc(OC)cc2OC)C1 (stereo unspecified),8.6%
19,CC1=C(C(=O)N(C)C)C(c2ccc(Cl)c(Cl)c2)NC(=O)N1 (stereo unspecified),-1.2%
20,COc1ccc(-c2nnc3n2N=C(c2ccccc2)CS3)cc1OC,-2.9%
21,Cc1noc(C)c1S(=O)(=O)NC1CCN(Cc2ccccc2)CC1,1.4%
22,COc1ccccc1N1CCN(C(=O)N2CCOCC2)CC1,-6.9%
23,O=C(Nc1cccc2ncccc12)c1cccnc1,-4.6%
24,CCC(=O)Nc1cc(-c2nn(C)c(=O)c3ccccc23)ccc1N1CCCCC1,5.4%

row,Structure (SMILES),cytotoxicity
1,CC(C)CC(=O)Nc1cccc(-c2cn3ccsc3n2)c1,2.6%
2,O=C(c1ccccc1C(=O)N1CCN(c2ccc(F)cc2)CC1)N1CCN(c2ccc(F)cc2)CC1,2.5%
3,CCCCOc1cc(C)nc(NCc2ccccc2)n1,-30.8%
4,CCOc1ccc2[nH]c(=O)c(CN(Cc3cccs3)Cc3nnnn3C(C)(C)CC)cc2c1,12.9%
5,Cc1ccc(-c2csc3ncn(/N=C/N(C)C)c(=O)c23)o1,-6.4%
6,COc1ccc2c(c1)OC(O)(C(F)(F)F)CC2=O (stereo unspecified),-3.3%
7,CC(=O)Oc1cc2c(C(=O)NCCCN3CCOCC3)c(C)oc2c2ccccc12,5.1%
8,O=C(NC1CCCCC1)c1ccc(Cn2cc(Br)cn2)o1,-6.8%
9,COC(=O)c1c(F)c(F)c(NCCO)c(F)c1F,-3.7%
10,CCOc1cc(/C=N/n2cnnc2)ccc1OCC(=O)Nc1ccccc1OC,7.2%
11,COc1cc(-c2nnc(-c3cccs3)o2)cc(OC)c1OC,-21.3%
12,CCOC(=O)Oc1ccc2oc(=O)cc(C)c2c1,4.4%
13,O=P(c1ccccc1)(c1ccccc1)C(c1ccco1)N1CCOCC1 (stereo unspecified),-5.8%
14,Cc1nc(NCc2ccco2)c(C#N)c2c1COC(C)(C)C2,-17.6%
15,CCCOc1c(OC)cccc1C1CC(=O)Nc2cc(OC)c(OC)c(OC)c21 (stereo unspecified),10.7%
16,Cc1ccccc1Cn1cc(NC(=O)c2cc3nc(-c4ccco4)cc(C(F)(F)F)n3n2)cn1,29.2%
17,O=C(CC1c2ccccc2Oc2ccccc21)NCc1ccco1,-3.4%
18,CC(C)(C)N1C(=O)Cc2c1nc(N)c1c(N)nc(N3CCCCC3CO)c(C#N)c21 (stereo unspecified),54.6% (active)
19,O=C(Nc1nnc(-c2ccccc2Cl)o1)c1cccnc1,39.4%
20,Cc1cc(C)nc(SC2=CS(=O)(=O)c3ccccc32)n1,4.3%
21,Cc1cc(NC(=O)CCC(=O)N(c2ccccc2)C(C(=O)NCC2CCCO2)c2cccnc2)no1 (stereo unspecified),-0.6%
22,Cc1cc2n(n1)C(c1ccccc1)Nc1ccccc1-2 (stereo unspecified),-1.8%
23,COc1cc(Br)cc(CN2CCN(C=O)CC2)c1O,-1.6%
24,COc1cccc(OC)c1-c1nn2c(-c3cc(-c4ccccc4)n[nH]3)nnc2s1,68.9% (active)

row,Structure (SMILES),cytotoxicity
1,O=C(CSc1ccc2nnc(-c3ccccn3)n2n1)NCc1ccc2c(c1)OCO2,-15.3%
2,CC(C)Oc1ccccc1C1CC(=O)Nc2cc3c(cc21)OCCO3 (stereo unspecified),56.4% (active)
3,CN1C(=O)c2cccc(NC(=O)Cc3ccccc3)c2C1=O,-1.7%
4,COc1cc(NS(=O)(=O)c2ccc(C)cc2)c2ncccc2c1,57.2% (active)
5,Cc1cccc(-c2nnc(-c3ccccc3)o2)c1,-3.9%
6,O=C(O)CCC(=O)c1ccc2c(c1)OCCO2,0%
7,Cc1csc2ncc(C(=O)NCc3ccc4c(c3)OCO4)c(=O)n12,67.4% (active)
8,CCOc1ccc(NC(=O)CN2C(=O)COc3ccc(Cl)cc32)cc1,-2%
9,CCNc1c2c3c(cccc3n(C)c1=O)C(=O)c1ccccc1-2,53.8% (active)
10,CCOC(=O)CC(=O)Nc1nc2ccccc2s1,1.7%
11,Cc1cc(C)c2nc(NC3=NCN(CCN4CCOCC4)CN3)nc(C)c2c1,-7.5%
12,O=C(CCN1c2ccccc2Sc2ccccc21)OCc1nnc(-c2ccccc2)o1,5.5%
13,COc1ccc(-c2oc3ncn4nc(Cc5ccccc5)nc4c3c2-c2ccc(OC)cc2)cc1,62.3% (active)
14,O=C(O)c1ccc(OCc2occc2C(=O)O)cc1,-2.7%
15,CC1CCCCC1NC(=O)C1CCN(S(=O)(=O)c2ccc3c(c2)CCC(=O)N3)CC1 (stereo unspecified),-18.5%
16,COc1cc(-c2nnc3n2N=C(c2ccccc2)CS3)cc(OC)c1OC,57.4% (active)
17,CNC(=O)CCn1nc(-c2ccc(Cl)cc2)c2ccccc2c1=O,10.8%
18,CCCCn1c(=O)[nH]c(=O)c2c1nc(-c1ccc(C#N)cc1)n2C1CCCC1,-7%
19,c1ccc(C(CN2CCOCC2)c2ccccc2)cc1,-12%
20,COc1ccc(CN2C(=O)CCC2(C)C(=O)NC2CCCCC2)c(OC)c1 (stereo unspecified),-3.1%
21,Oc1ccccc1-c1cc(C(F)(F)C(F)F)[nH]n1,-15.5%
22,CC(=O)C1=C(C)NC(SCC(=O)c2ccc(Cl)c(Cl)c2)=C(C#N)C1c1ccco1 (stereo unspecified),75.6% (active)
23,Cc1cc(C)n2c(Br)c(CSc3nc4ccccc4o3)nc2n1,3.3%
24,CC(C)(C)n1nnnc1C(c1cccs1)N(Cc1ccccc1)Cc1ccco1 (stereo unspecified),-4.3%

row,Structure (SMILES),cytotoxicity
1,CCOc1cc(C#N)c(NC(=O)c2ccco2)cc1OCC,12.6%
2,Cc1c(C(=O)OCCOC(C)C)[nH]c2c1C(=O)CC(c1ccco1)C2 (stereo unspecified),59.9% (active)
3,Cc1ccc(OCCn2c(C)c(/C=N/n3cnnc3)c3ccccc32)cc1,41%
4,COc1ccc(C)cc1S(=O)(=O)N(CC(=O)N1CCOCC1)Cc1ccccc1,-1.7%
5,O=c1cc(-c2ccccc2)[nH]c2nc3ccccc3n12,34.3%
6,O=C(OCc1nnc(-c2ccccc2)o1)c1cc(=O)c2ccccc2o1,1.2%
7,Cc1c(C(=O)OCC(C)C)[nH]c2c1C(=O)CC(c1ccco1)C2 (stereo unspecified),63.7% (active)
8,CC1CC(C)CN(C(=O)C(NS(=O)(=O)c2ccc3c(c2)oc(=O)n3C)C(C)C)C1 (stereo unspecified),9.9%
9,COc1ccccc1C1c2c(oc3ccc(Cl)cc3c2=O)C(=O)N1c1cc(C)on1 (stereo unspecified),-14.3%
10,COC(=O)c1ccc(C(=O)OC)c(NC(=O)c2cnc3n(c2=O)CCS3)c1,-7.2%
11,Cc1ccc2c(c1)CC1(CN2C)C(=O)OC2(CCCCC2)OC1=O,-5.7%
12,O=C1COc2ccc3ccccc3c2CN1,-6.8%
13,COc1ccc(-c2[nH]c(-c3cccc(OC)c3)nc2SCC(=O)NCc2ccco2)cc1,51.3% (active)
14,Oc1ccc(-c2[nH]ncc2-c2ccc(Cl)cc2)c(O)c1,33.3%
15,CCOC(=O)CNS(=O)(=O)CCN1C(=O)c2ccccc2C1=O,-14.2%
16,O=C(COC(=O)C1(c2ccccc2F)CCCC1)NC1CCS(=O)(=O)C1 (stereo unspecified),-14.8%
17,COc1ccc(CCN2C(=NC(=O)CCC(=O)O)SC3CS(=O)(=O)CC32)cc1OC (stereo unspecified),-11%
18,c1cn2c(NC3CCCC3)c(-c3ccc(N4CCOCC4)cc3)nc2cn1,2.8%
19,CC(=O)Nc1nonc1NC(C)=O,-3.4%
20,COc1ccc(OC)c(S(=O)(=O)Nc2cc(OC)c(Cl)cc2OC)c1,5.6%
21,C=CCn1c2ccccc2c2nnc(SCN3C(=O)c4ccccc4C3=O)nc21,21.1%
22,Cc1csc(C(C#N)C(=O)c2ccncc2)n1 (stereo unspecified),-11%
23,CCCc1cc(C(=O)Nc2sc(C(C)=O)c(C)c2C(=O)OCC)no1,-5.5%
24,Cn1c2c(c(=O)n(C)c1=O)C(NC(=O)c1ccco1)(C(F)(F)F)C(=O)N2 (stereo unspecified),-22.3%
